Records with an inconclusive call do not appear. Activity calls are given as the source filed them. Unless noted, calls follow the shape of the dose curve; as a rule, active = well fitted curve in the direction sought with a large enough effect in the repeat runs; inconclusive = weak or mixed curves; inactive = no such curve, though single readings can be large; an effect the other way counts as inactive or inconclusive.
Key:
[1] = qHTS assay to identify small molecule agonists of the hypoxia (HIF-1) signaling pathway - cell viability counter screen (AID 1224844; calls by dose curve; also: nearly all actives have a fitted effect of over 50% in size)
In short: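 CellTiter-Glo luminescence read-out, 30 min RT, taken in the same wells as the beta-lactamase HRE reporter assay; HRE-bla ME-180 cells, 0.5% dialyzed FBS, 17 hr compound treatment at 37C, 5% CO2.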

[2] = qHTS assay to identify small molecule agonists of H2AX (AID 1224845; active = well fitted activation curve with a large enough effect in the signal ratio in the repeat runs, not every such curve was filed as active; the % refers to the signal ratio)
In short: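 Wild-type CHO-K1 cells plated overnight, then exposed 3 hr at 37C to compounds at 15 concentrations (0.76% DMSO). Lysed, then HTRF anti-pH2AX(S139)-cryptate/anti-H2AX-d2 detection after 24 hr at room temperature; emissions 665 and 620 nm.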

[3] = qHTS assay to identify small molecule agonists of the hypoxia (HIF-1) signaling pathway (AID 1224846; active = well fitted activation curve with a large enough effect in the signal ratio in the repeat runs, not every such curve was filed as active; the % refers to the signal ratio)
In short: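 Beta-lactamase FRET read-out (CCF4-AM substrate) from ME-180 cells carrying an HRE-driven bla reporter, after 17 hrs compound exposure at 37C/5% CO2. Cells were seeded at 2,000 per well in 0.5% dialyzed FBS medium and preincubated 5 hrs.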

[4] = qHTS assay to identify small molecule agonists of H2AX - cell viability counter screen (AID 1224847; calls by dose curve; also: top concentration of the series differs between compounds; nearly all actives have a fitted effect of over 30% in size)
In short: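 After overnight plating of 1000 CHO-K1 cells per well, a 15-concentration compound series was applied for 3 hr at 37C. Luminescence from CellTiter-Glo, read following 30 min at room temperature, reflected cell viability.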

[5] = qHTS RealTime-Glo MT Cell Viability Assay in HepG2 cells - 24 hour (AID 1224867); also: nearly all actives have a fitted effect of over 50% in size
In short: (§1)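 HepG2 cells (600/well) were dispensed with RealTime-Glo reagents, incubated 5 h at 37 °C, then treated with compounds in DMSO for up to 40 h. Nonlytic NanoLuc luminescence reflecting viable cells was read at each stated time point.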

[6] = qHTS RealTime-Glo MT Cell Viability Assay in HEK293 cells - 32 hour (AID 1224868); also: top concentration of the series differs between compounds; nearly all actives have a fitted effect of over 50% in size
In short: (§2)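 HEK293 cells seeded with NanoLuc/prosubstrate reagent, rested 5 h at 37 C, then dosed and kept at 37 C up to 40 h. Nonlytic real-time luminescence from viable cells read at 0, 8, 16, 24, 32 and 40 h.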

[7] = A CellTox Green Cytotoxicity Assay to monitor cytotoxicity in HEK293 cells - 0 hour (AID 1224869); also: nearly all actives have a fitted effect of over 50% in size
In short: (§3)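 Read-out: fluorescence of a cell-impermeant cyanine dye staining DNA of dead cells, proportional to cytotoxicity. HEK293, 600 cells/well with reagent, compound (23 nL DMSO) added after 5 h; reads at 0, 8, 16, 24, 32, 40 h.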

[8] = qHTS RealTime-Glo MT Cell Viability Assay in HepG2 cells - 40 hour (AID 1224870); also: nearly all actives have a fitted effect of over 50% in size
In short: (§4)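 HepG2 cells mixed with RealTime-Glo MT reagents (NanoLuc plus cell-permeant prosubstrate) were seeded at 600 cells/well, incubated 5 h at 37 C/5% CO2, then pinned with compounds in DMSO; nonlytic luminescence tracked viability during 40 h treatment.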

[9] = A CellTox Green Cytotoxicity Assay to monitor cytotoxicity in HEK293 cells - 40 hour (AID 1224871); also: nearly all actives have a fitted effect of over 45% in size
In short: as §3

[10] = qHTS RealTime-Glo MT Cell Viability Assay in HEK293 cells - 16 hour (AID 1224872)
In short: as §2

[11] = qHTS RealTime-Glo MT Cell Viability Assay in HepG2 cells - 8 hour (AID 1224873); also: nearly all actives have a fitted effect of over 55% in size
In short: as §4

[12] = A CellTox Green Cytotoxicity Assay to monitor cytotoxicity in HEK293 cells - 24 hour (AID 1224875); also: series mostly up to about 77 µM; nearly all actives have a fitted effect of over 45% in size
In short: as §3

[13] = A CellTox Green Cytotoxicity Assay to monitor cytotoxicity in HepG2 cells - 16 hour (AID 1224876); also: nearly all actives have a fitted effect of over 45% in size
In short: (§5)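 HepG2, 600 cells/well premixed w/ CellTox Green; 5 h settle, 37 C/5% CO2; pintool cpd add (DMSO); 37 C, 40 h; fluorescence read at 0, 8, 16, 24, 32, 40 h.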

[14] = qHTS RealTime-Glo MT Cell Viability Assay in HepG2 cells - 32 hour (AID 1224877); also: nearly all actives have a fitted effect of over 55% in size
In short: as §1

[15] = A CellTox Green Cytotoxicity Assay to monitor cytotoxicity in HepG2 cells - 24 hour (AID 1224878); also: nearly all actives have a fitted effect of over 45% in size
In short: as §5

[16] = A CellTox Green Cytotoxicity Assay to monitor cytotoxicity in HepG2 cells - 40 hour (AID 1224879); also: nearly all actives have a fitted effect of over 40% in size
In short: as §5

[17] = qHTS RealTime-Glo MT Cell Viability Assay in HEK293 cells - 0 hour (AID 1224880)
In short: (§6)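 Luminescence readout at each listed time point; HEK293, 600 cells/well, RealTime-Glo MT reagent added with cells; compounds pinned (23 nL in DMSO) after 5 h at 37 C; continuous culture at 37 C.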

[18] = qHTS RealTime-Glo MT Cell Viability Assay in HEK293 cells - 40 hour (AID 1224874); details: RealTime-Glo luminescence; max response: stronger effect = lower value; also: nearly all actives have a fitted effect of over 50% in size
In short: as §6
% is scaled to controls: 0 for no effect and ±100 for the full control effect.

CCC(C)Br (configuration not stated)
inactive: Potency [1] | Potency [2] | Potency [3] | Potency [4] | Potency [5] | Potency [6] | Potency [7] | Potency [8] | Potency [9] | Potency [10] | Potency [11] | Potency [12] | Potency [13] | Potency [14] | Potency [15] | Potency [16] | Potency [17]

CCN(CC)C(=O)N[C@@H]1C=C2c3cccc4[nH]cc(c34)C[C@@H]2N(C)C1
inactive: Potency [1] | Potency [2] | Potency [3] | Potency [4] | Potency [5] | Potency [6] | Potency [7] | Potency [8] | Potency [9] | Potency [10] | Potency [11] | max response [18] -0.723% | Potency [12] | Potency [14] | Potency [15] | Potency [16] | Potency [17]

O=[N+]([O-])[O-].[Tl+]
inactive: Potency [1] | Potency [2] | Potency [3] | Potency [4] | Potency [5] | Potency [7] | Potency [8] | Potency [9] | Potency [10] | Potency [11] | Potency [12] | Potency [13] | Potency [14] | Potency [15] | Potency [16] | Potency [17]

[Cl-].[Cl-].[Cl-].[Yb+3]
inactive: Potency [1] | Potency [2] | Potency [3] | Potency [4] | Potency [5] | Potency [6] | Potency [7] | Potency [8] | Potency [9] | Potency [10] | Potency [11] | max response [18] 28.3% | Potency [12] | Potency [13] | Potency [14] | Potency [15] | Potency [16] | Potency [17]

COCCC#N
inactive: Potency [1] | Potency [2] | Potency [3] | Potency [4] | Potency [5] | Potency [6] | Potency [7] | Potency [8] | Potency [9] | Potency [10] | Potency [11] | max response [18] 7.47% | Potency [12] | Potency [13] | Potency [14] | Potency [15] | Potency [16] | Potency [17]

O=S(=O)(O)F
inactive: Potency [1] | Potency [2] | Potency [3] | Potency [4] | Potency [5] | Potency [6] | Potency [7] | Potency [8] | Potency [9] | Potency [10] | Potency [11] | max response [18] 6.96% | Potency [12] | Potency [13] | Potency [14] | Potency [15] | Potency [16] | Potency [17]

CC(Cl)CCl (configuration not stated)
inactive: Potency [1] | Potency [2] | Potency [3] | Potency [4] | Potency [5] | Potency [6] | Potency [7] | Potency [8] | Potency [9] | Potency [10] | Potency [11] | max response [18] -4.79% | Potency [12] | Potency [13] | Potency [14] | Potency [15] | Potency [16] | Potency [17]
